Screening data as filed in PubChem.
RECQ1 inh: RECQ1 (human) helicase inhibition; RECQ1 DNA unwinding, red fluorescence kinetic read; P46063; AID 2549; Potency, µM (titrated, usually from 57.3 µM), for inactives: at the highest dose activity, negative = inhibition, hits mostly inhibitors; hit rate 0.54% among 240,000;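 further: plate controls were vehicle for no effect and no enzyme for full effect; nearly all actives have a fitted effect of over 30% in size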
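RECQ1T1 50 nM; forked duplex (20 bp + 30-nt ss tails) 200 nM, ATP 2 mM final; pH 8.0, 2 mM MgCl2, 2.5 ug/ml poly(dI-dC); 15 min compound preincubation; discontinuous kinetic read over 2 h at RT.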
KDM4E inh: inhibitors of human JMJD2E histone demethylase; B2RXH2; JMJD2E catalytic domain, FDH-coupled NADH fluorescence (FDH is formaldehyde dehydrogenase); Potency, µM (highest dose often 57.1 µM), for inactives: at the top dose activity change, negative = inhibition, actives largely listed as inhibitors; hit rate 1.6% among 230,000; active means well fitted inhibition curve with a large enough effect, not every such curve was filed as active; inconclusive means small, poorly fitted or top-dose-only effect, or another doubt; inactive means no such curve, though single readings can be large or run the other way;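 further: 0% = wells with enzyme and -100% = buffer wells without enzyme; nearly all actives have a fitted effect of over 50% in size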
Target sequence (B2RXH2 1-337 limits assumed): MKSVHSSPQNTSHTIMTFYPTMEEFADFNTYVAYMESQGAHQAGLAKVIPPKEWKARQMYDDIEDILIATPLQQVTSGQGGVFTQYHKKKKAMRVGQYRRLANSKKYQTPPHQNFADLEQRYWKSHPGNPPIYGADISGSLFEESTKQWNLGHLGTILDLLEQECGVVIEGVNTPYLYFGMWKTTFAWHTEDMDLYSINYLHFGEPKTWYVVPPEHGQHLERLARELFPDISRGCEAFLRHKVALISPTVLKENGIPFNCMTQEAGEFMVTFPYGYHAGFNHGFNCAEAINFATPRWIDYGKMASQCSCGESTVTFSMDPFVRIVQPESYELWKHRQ
L3MBTL1 inh-1: blocks human L3MBTL1; Q9Y468; AlphaScreen L3MBTL1–H3K9me1 peptide binding; Potency, µM (highest dose often 57.1 µM), for the others: top-dose activity, negative = inhibition, hits mostly inhibitors; hit rate 0.66% among 230,000; further: on the % scale 0 is the no-effect control and ±100 the full control effect; nearly all actives have a fitted effect of over 60% in size
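AlphaScreen proximity signal between nickel-chelate acceptor and streptavidin donor beads (final 10 ug/mL) reports binding of 50 nM L3MBTL1 to 75 nM biotin-H3 K9me1 peptide; complex incubated with compounds 30 min at room temperature; cefsulodin titration as control.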
RGS12 GoLoco inh: inhibitors of human Gai1-RGS12 GoLoco interaction (red fluorophore) | P63096 | Gai1:RGS12 GoLoco peptide FP, rhodamine, 10 min | Potency, µM (doses to about 61.6 µM), for inactives: at the top dose activity, negative = inhibition, actives largely listed as inhibitors | hit rate 0.44% among 230,000; active means well fitted inhibition curve with a large enough effect, not every such curve was filed as active; inactive means no such curve, though single readings can be large or run the other way; further: on the % scale 0 is the no-effect control and ±100 the full control effect; nearly all actives have a fitted effect of over 30% in size
Target sequence (P63096 whole entry, looked up): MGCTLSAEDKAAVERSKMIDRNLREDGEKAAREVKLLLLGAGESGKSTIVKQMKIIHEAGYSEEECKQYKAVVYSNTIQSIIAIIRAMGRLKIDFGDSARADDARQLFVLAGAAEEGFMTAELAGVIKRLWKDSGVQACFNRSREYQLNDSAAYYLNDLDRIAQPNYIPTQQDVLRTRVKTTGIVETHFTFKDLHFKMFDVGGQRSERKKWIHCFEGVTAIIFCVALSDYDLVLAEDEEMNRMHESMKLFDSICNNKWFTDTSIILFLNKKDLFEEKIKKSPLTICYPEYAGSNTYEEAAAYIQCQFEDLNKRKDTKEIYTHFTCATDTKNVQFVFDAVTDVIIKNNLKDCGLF
APE1 inh: APE1 (human) endonuclease inhibition. Potency, µM (titrated, usually from 65.8 µM), inactives show at the highest dose activity change, negative = inhibition, usual class: inhibitors. recombinant APE1, TAMRA/BHQ-2 abasic DNA cleavage fluorescence. P27695. hit rate 0.35% among 350,000;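 further: plate controls were vehicle for no effect and reference inhibitor for full effect; nearly all actives have a fitted effect of over 55% in size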
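Enzyme (0.75 nM final) and test compound are incubated 15 min at room temperature before adding 50 nM quenched THF abasic-site duplex. Cleavage dequenches TAMRA, followed at 525/598 nm over three reads one minute apart.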
BLM helicase inh: Bloom syndrome helicase (human) inhibition | AID 2528 | hit rate 0.2% among 350,000 | recombinant BLM DNA unwinding, fluorescence dequenching | Potency, µM (titrated, usually from 56.1 µM), inactives show top-dose activity change, negative = inhibition, usual class: inhibitors | P54132;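 further: plate controls were vehicle for no effect and no enzyme for full effect; nearly all actives have a fitted effect of over 35% in size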
L3MBTL1 inh-2: blocks human L3MBTL1 methyl-lysine binding; Potency, µM, most hits filed as inhibitors; hit rate 91% among 500; L3MBTL1 methyl-lysine binding inhibition, biochemical qHTS; shares compounds with L3MBTL1 inh-1; further: nearly all actives have a fitted effect of over 70% in size
AlphaScreen ctr2: interferes with AlphaScreen signal in L3MBTL1 counterscreen | shares compounds with L3MBTL1 inh-1 | AlphaScreen counterscreen, signal inhibition | Potency, µM (titrated, usually from 57.1 µM), inactives show at the top dose activity change, negative = inhibition, usual class: inhibitors | 500 tested, under 10 active | AID 602224; further: 0% is about no effect
* marks the source's active call; other numbers are inactive results; i = inactive; ? = inconclusive; . = no result given; [ ] = another dose, or the depositor's remark. Shown is part of a subset that was picked to be rich in hits. Unless noted, the call rests on the fitted dose curve; in most records, active means well fitted curve in the direction sought with a large enough effect; inconclusive means small, poorly fitted or top-dose-only effect, or another doubt; inactive means no such curve, though single readings can be large; an effect the other way counts as inactive or inconclusive. Potency means the concentration at half of the fitted maximal effect.

SMILES	RECQ1 inh	KDM4E inh	L3MBTL1 inh-1	RGS12 GoLoco inh	APE1 inh	BLM helicase inh	L3MBTL1 inh-2	AlphaScreen ctr2
CC(C)C1Nc2ccc(C(=O)O)cc2C2C=CCC21 (stereo not drawn)	13.0%	3.6%	4.47µM*	4.1%	3.7%	-6.6%	2.99*	-20.0%
Cc1c(C2=CCN(S(=O)(=O)c3ccc(CC(C)C)cc3)CC2)c2ccccc2n1CC(=O)N1CCCC1	.	.	.	.	.	-8.3%	.	.
Cc1cccc(NC(=O)/C(=C\c2ccc([N+](=O)[O-])o2)NC(=O)c2ccc(Cl)cc2)c1	-0.7%	2.5%	28.2µM*	148.6%	1.5%	-12.7%	13.4*	1.4%
CC(=O)n1cc([C@@H]2C=C(C(=O)O)O[C@H](OCc3ccc(CO)cc3)C2)c2ccccc21	-2.6%	?	-1.0%	-2.6%	-0.7%	0.2%	.	.
Cc1ccccc1NC(=O)c1c(C)[nH]c(=S)c(C#N)c1-c1ccco1	-5.3%	-13.8%	-1.7%	19.3%	4.2%	-15.0%	.	.
Cc1ccc(C(C)C)cc1OCCCCN1CCCC1	5.4%	1.9%	28.2µM*	-6.5%	?	3.8%	18.9*	6.1%
Cc1cc(C)cc(NC(=O)Cn2c(=O)n(-c3ccc(C)c(C)c3)c(=O)c3oc4ccccc4c32)c1	.	.	.	.	.	-7.9%	.	.
O=C(NCc1ccccn1)c1ccc(=O)oc1	-9.5%	?	15.8µM*	7.1%	-1.9%	0.9%	21.2*	25.8%
CCCCC(=O)N1C/C=C\C(c2ccc(OC)cc2)N(Cc2ccc(F)cc2)C(=O)C1Cc1ccccc1 (stereo not drawn)	-8.1%	.	.	.	1.2%	-9.0%	.	.
O=c1cc(C(F)(F)F)nc(-n2[nH]c3c(c2=O)CCCC3)[nH]1	-8.9%	2.2%	8.91µM*	112.9%	3.2%	0.7%	?	46.1%
Nc1cc2c(cc1[N+](=O)[O-])OCO2	-14.3%	-18.7%	31.6µM*	2.2%	?	-26.9%	8.44*	10.5%
COc1nc(-c2ccccc2)ccc1-c1noc(-c2ccccc2Br)n1	.	.	.	.	.	-1.2%	.	.
CCN(CC)C(=O)N1CCN(C(=O)N(CC)CC)CC1	-9.7%	9.3%	2.9%	1.7%	-3.9%	-2.7%	.	.
CCOC(=O)c1c(NC(=O)C(=O)N/N=C/c2ccccc2OC)sc2c1CCCCC2	-2.2%	-0.6%	10.4%	-0.3%	8.5%	-2.5%	.	.
CCn1cc(C(=O)O)c(=O)c2cnc(N3CCCC3)nc21	i	-9.7%	.	8.4%	0.8%	4.2%	.	.
Cc1ccc(NC(=O)CN2C(=O)N/C(=C/c3cc(C)n(-c4cccc(C(=O)O)c4)c3C)C2=O)cc1	?	?	25.1µM*	27.5%	11.2µM*	-6.2%	16.8*	-13.4%
CCCC1Nc2ccc(C(=O)O)cc2C2C=CCC12 (stereo not drawn)	i	-0.7%	10µM*	34.3%	6.9%	0.5%	3.77*	-20.4%
CS(=O)(=O)N1CCC2(CC1)CN(c1ccccn1)C2	-2.2%	.	.	-1.8%	.	-2.4%	.	.
COc1ccc(C2=Nn3c(nnc3-c3ccccn3)SC2)cc1OC	-7.5%	-1.3%	25.1µM*	-3.4%	-10.6%	6.0%	?	-19.1%
Cc1cc2cc(CNC(=O)c3cccc([N+](=O)[O-])c3)ccc2n1C	-1.0%	-5.1%	-6.1%	13.5%	17.9%	-9.2%	.	.
C[C@H]1O[C@@H](O[C@H]2CC[C@@]3(C)[C@H](CC[C@@H]4[C@@H]3C[C@@H](O)[C@]3(C)[C@@H](C5=CC(=O)OC5)CC[C@]43O)C2)C[C@H](O)[C@@H]1O[C@H]1C[C@H](O)[C@H](O[C@H]2C[C@H](O)[C@H](O[C@@H]3O[C@H](CO)[C@@H](O)[C@H](O)[C@H]3O)[C@@H](C)O2)[C@@H](C)O1	.	.	.	.	-8.2%	.	.	.
C[n+]1c(/C=C/c2ccc3c(c2)OCO3)ccc2ccccc21	11.5%	?	.	-4.0%	4.5%	1.0%	.	.
O=C1CCCC(O)=C1Sc1ccccc1C(=O)O	i	0.0%	15.8µM*	-49.4%	?	6.5%	2.38*	?
O=C1C=C(O)CC(c2ccco2)C1 (stereo not drawn)	?	-22.6%	14.1µM*	2.2%	3.16µM*	63.5%	2.99*	-20.5%
O=C(Oc1ccccc1Cl)c1ccc2c(=O)n3c(nc2c1)CCC3	.	.	-1.9%	.	-3.7%	.	.	.
SMILES	RECQ1 inh	KDM4E inh	L3MBTL1 inh-1	RGS12 GoLoco inh	APE1 inh	BLM helicase inh	L3MBTL1 inh-2	AlphaScreen ctr2
Cc1cc(C)n(CCC(=O)Nc2ccc(Cl)cc2)n1	.	.	.	.	.	-4.0%	.	.
Cc1cccc(NCc2ccc(O)c3ncccc23)c1C	12.9%	-14.3%	25.1µM*	5.1%	-2.5%	-6.0%	9.47*	6.1%
CC(C)(C)OC(=O)N1CCC(c2c(C(=O)NCc3ccccc3)cnn2-c2cccc(F)c2)CC1	.	.	.	.	.	-7.9%	.	.
O=C(O)c1cccc(-n2cccc2/C=C\[N+](=O)[O-])c1	-28.1%	14.1µM*	31.6µM*	-12.6%	12.6µM*	5.7%	21.2*	13.5%
CC(C)(C)n1ncc2c(=O)n(Cc3cc(Cl)ccc3Cl)cnc21	.	.	.	.	-3.1%	.	.	.
CCc1ccccc1NC(=O)C(=O)NCCc1sc(-c2cccc(F)c2)nc1C	.	.	.	.	.	-3.9%	.	.
O=c1c2ccccc2nc2sc(Nc3ccc(Br)cc3)nn12	.	.	.	.	-8.6%	.	.	.
COc1ccc(S(=O)(=O)N2CCN(C(=O)c3cc4c(s3)CCC4)CC2)cc1	.	.	3.55µM*	.	2.67µM*	.	3.36*	-4.8%
COC(=O)c1ccccc1NC(=O)CSc1nc(N)cc(=O)[nH]1	-25.8%	-2.7%	25.1µM*	8.8%	?	-6.8%	10.6*	?
O=C(CN1C(=O)CCc2cc(S(=O)(=O)N3CCOCC3)ccc21)Nc1cccc(C(F)(F)F)c1	.	.	.	.	.	-3.7%	.	.
CCCCn1c(NS(=O)(=O)c2ccc(C)cc2)c(S(=O)(=O)c2ccccc2)c2nc3ccccc3nc21	-22.4%	?	5.01µM*	.	-6.0%	7.08µM*	21.2*	0.2%
CSc1nnc(SC)nn1	7.4%	-3.3%	.	-1.9%	1.1%	2.7%	.	.
c1ccc2c(c1)OCC(c1nn3c(Cn4nnc5ccccc54)nnc3s1)O2 (stereo not drawn)	-8.6%	-4.1%	35.5µM*	3.0%	?	-5.6%	?	6.0%
CC(=O)c1ccc(NC(=O)CN(C)S(=O)(=O)c2cc3c(cc2Cl)NC(=O)CO3)cc1	.	.	.	.	.	-6.3%	.	.
Cc1nnc(N2C(=O)c3oc4ccccc4c(=O)c3C2c2ccco2)s1 (stereo not drawn)	-15.3%	-2.1%	22.4µM*	-2.7%	?	-25.3%	?	8.0%
Cc1ccc(CNc2nc3ccc(Cl)cc3n3cnnc23)cc1	.	.	.	.	.	-1.1%	.	.
Cc1ccc(C)c(NS(=O)(=O)c2ccc3[nH]c(=O)oc3c2)c1	i	0.4%	31.6µM*	145.5%	-1.3%	-7.7%	26.7*	12.7%
CC(C)(CS(=O)(=O)[O-])NC(=O)CC[N+](C)(C)CCO	1.41µM*	-17.6%	3.55µM*	1.9%	6.31µM*	14.1µM*	1.19*	-1.2%
NC(N)=N/N=C/c1cc([N+](=O)[O-])ccc1O	-3.1%	2.6%	-2.9%	1.0%	-0.7%	-12.0%	.	.
